The structures appear in SMILES notation. Inconclusive results are not listed. Entries that show only a call come without a potency. Values without a mark were called inactive. Activity calls are given as the source filed them. The call rests on the fitted dose curve; in most records, active means well fitted cell-killing curve with a large enough effect; inconclusive means small, poorly fitted or top-dose-only effect, or effect the other way; inactive means flat fitted curve, though single readings scatter.

The test system of this assay is PA-1. Nature of the assay: Primary qHTS to identify gynecologic anti-cancer compounds using libraries of approved drugs and bioactive compounds (AID 1345084). Further: nearly all actives have a fitted effect of over 55% in size. The conditions noted are these: Gynecologic cancer cell panel viability, ATPlite luminescence, 48 h; series mostly up to 57.5 µM. The essentials:
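Luminescence from the ATPlite ATP-monitoring reagent indicates viable cell number; lower signal means cytotoxicity. Cells received compound 16 h after seeding and were exposed for 48 h across five concentrations.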
On the technique in general: qHTS replaces the single test concentration by a dilution series.
Consider `O=C(O)CCc1c(C(=O)O)[nH]c2cc(Cl)cc(Cl)c12`, for which the Potency entry is “inactive”.
As to `OC[C@@]1(O)CO[C@H](OC[C@H]2O[C@@H](OCCc3ccccc3)[C@H](O)[C@@H](O)[C@@H]2O)[C@@H]1O`, the Potency entry was “inactive”.
Same read-out and setting: then `C=C1CC[C@H]2[C@@](C)(CCC(O)[C@@]2(C)CO)[C@@H]1/C=C/C(=C\C(=O)O)C(=O)O` (stereo partly drawn), with “inactive”; and `C=C1C(OC(C)=O)C(=O)C2C(C)(C)C(O)CCC2(C)C1CC(OC(C)=O)/C(C)=C/COC(C)=O` (stereo not drawn), with “inactive”; and `Cc1cc(-c2nncc3c(C(C)(C)C)c(OCc4ncnn4C)nn23)no1`, with “inactive”.
Same read-out and setting: then `C=C1CC2C(C)(CCC(=O)O)C(C(C)(C)O)CCC2(C)C2(C(=O)OC)C(=O)C(C)(O)C(=O)C12C` (stereo not drawn), with “inactive”.
Consider `C[C@@H]1O[C@@H](O[C@H]2[C@H](OC(=O)[C@]34CCC(C)(C)C[C@H]3C3=CCC5[C@@]6(C)CC[C@H](O[C@@H]7O[C@H](CO[C@@H]8OC[C@H](O)[C@H](O)[C@H]8O[C@@H]8OC[C@@H](O)[C@H](O)[C@H]8O)[C@@H](O)[C@H](O)[C@H]7O)C(C)(C)C6CC[C@@]5(C)[C@]3(C)C[C@H]4O)O[C@H](CO)[C@@H](O)[C@@H]2O)[C@H](O[C@@H]2O[C@H](CO)[C@@H](O)[C@H](O)[C@H]2O)[C@H](O)[C@H]1O[C@@H]1OC[C@@H](O)[C@H](O[C@@H]2OC[C@@H](O)[C@H](O)[C@H]2O)[C@H]1O` (stereo partly drawn), for which the activity change, negative = cytotoxicity was 1.34% [at 6.55 µM].
Turning to `COCCCc1sc(-c2ccccc2)nc1C(=O)Nc1ccccc1-c1nc2cc(CN3CCCC3)cnc2s1`, the Potency result is “inactive”.

The values are drawn from PubChem BioAssay (NCATS).
